The source of these data is PubChem BioAssay (NCI).

Common to all, as to experiment: NCI-60 one-dose screen, 48 h (100 = growth as untreated, 0 = no growth, -100 = all killed)
Common to all, as to conditions: 10 µM unless noted

The test system of assay [1] is SR leukemia.
Assay [2] has as its system RPMI-8226 leukemia.
In assay [3] the test system is OVCAR-8 ovarian.
For assay [4], the system named is OVCAR-5 ovarian.
In assay [5] the test system is OVCAR-4 ovarian.
For assay [6], the system named is SK-OV-3 ovarian.
Assay [7] has as its system IGROV1 ovarian.
The subject of assay [8] is OVCAR-3 ovarian.
Assay [9] has as its system HS 578T breast.
In assay [10] the test system is NCI/ADR-RES ovarian.
Assay [11] relates to T-47D breast.
Assay [12] deals with BT-549 breast.
In assay [13] the test system is MDA-MB-435 melanoma.
Assay [14] deals with SW-620 colon.
Assay [15] concerns MCF7 breast.
The test system of assay [16] is HCT-116 colon.
Assay [17] relates to HCC-2998 colon.
Assay [18] deals with KM12 colon.

Values joined by “and” are separate entries in the source; they are usually repeats but may differ in a detail not shown here. Equal entries are not always repeated. The panel holds about 83,000 compounds, 20% with a hit somewhere; the sample as a whole holds those more often.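 96-well plates, one dose, 48 hours. Percent growth reported; active if below 10.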 Values without a mark were called inactive. Active and inactive are the calls of the source.

Regarding `COc1c(F)cc(-n2c(C(=O)N3CC(F)C3)cc3cccnc32)cc1F`, the growth in assay [1] was 97.1%; in assay [2], 95.1%; in assay [3] it was 102%; in assay [4] it was 100%; in assay [5], 97.1%; in assay [6] it was 111%. Further, the growth was 94.4% in [7]; 101% in [8]; 105% in assay [9]; 90.7% in [10]; 89.5% in assay [11]; 97.2% in [12]. In addition, the growth in [13] was 116%; in [14], 104%; in assay [15] it was 105%; in [16] it was 95.9%; in [17], 99.7%.
For the molecule `O=C(CCCCCCCCC(=O)N/N=C\c1ccccc1O)N/N=C\c1ccccc1O`, the growth in assay [1] is 13.5%; in assay [2] it was 32.8%; in assay [3], 25.5%; in assay [4], 67.5%; in assay [5] it was 15.9%; in [6], 36.9%. Besides, the growth is 29.6% in assay [7]; 39.8% in [8]; 46.8% in assay [9]; 14.1% in [10]; 18.1% in assay [11]; 26.9% in assay [12]. Also, the growth in assay [13] is 33.8%; in [14], 30.2%; in assay [15], 16.9%; in assay [16], 13%; in assay [17], 44.8%; in [18], 26.5%.
Take `Clc1ccc2c(NCCN3CCN(c4ccnc(N5CCCC5)n4)CC3)ccnc2c1`: the growth in assay [1] is -12.2% (active); in assay [2] it was -10.6% (active); in assay [3], 36.8%; in assay [4], 68.8%; in assay [5] it was 57.8%; in [6], 90%. Further, the growth in assay [7] is 47.8%; in assay [8], 40.8%; in assay [9] it was 76.4%; in assay [10] it was 49%; in assay [11], 2.2% (active); in assay [12] it was 75.8%. Moreover, the growth in [13] is 15.2%; in assay [14] it was 12.9%; in [15] it was 12.3%; in assay [16] it was 4.45% (active); in assay [17] it was 0.613% (active).
With `CCCc1cc(C(N)=S)ccn1`, the growth in [1] was 104%; in [2], 120%; in assay [3], 99.3%; in assay [4], 105%; in assay [5], 110%; in [6], 100%. Besides, the growth in assay [7] was 105%; in [8], 115%; in assay [9], 125%; in assay [10], 87.8%; in [11], 105%; in [12] it was 98.1%. In addition, the growth is 105% in assay [13]; 107% in assay [14]; 108% in assay [15]; 95.8% in assay [16]; 108% in [17].
On to `CCCCCCNC(=O)Oc1ccc(/C(=C(/CC)Cc2ccccc2)c2ccc(OCCCN(C)C)cc2)cc1`, for which the growth in assay [1] was -9.68% (active); in assay [2] it was 75.2%; in [3] it was 83.9%; in assay [4], 90.5%; in assay [5], 81.7%; in assay [6], 88.2%. Moreover, the growth in assay [7] is 68.1%; in assay [8], 95.3%; in [9] it was 86.3%; in assay [10], 72.2%; in assay [11] it was 54.4%; in assay [12], 82.8%. Moreover, the growth in assay [13] was 87.8%; in assay [14] it was 59.6%; in [15] it was 22.9%; in [16], 39.8%; in assay [17], 24.1%.
For `Cc1ccc(NC(=O)c2sc3nc(C)c(C(=O)c4ccccc4)cc3c2N)cc1`, the growth in assay [1] is 45.2%; in [2], 90.1%; in [3], 94.6%; in [4] it was 97.6%; in [5], 89.3%; in assay [6] it was 45.8%. Besides, the growth in assay [7] was 95%; in assay [8] it was 94.8%; in assay [9], 75.9%; in [10] it was 95.2%; in [11] it was 87.7%; in assay [12], 84.7%. In addition, the growth in assay [13] was 39.5%; in assay [14], 90.8%; in assay [15] it was 70.9%; in assay [16] it was 97.7%; in assay [17], 106%; in [18], 76.2%.
With `CC1=CC(C)(C)NC(=S)N1c1ccc(Cl)cc1`, the growth in assay [1] is 97.8% and 93%; in assay [2], 100%; in assay [3], 100% and 104%; in assay [4], 95% and 104%; in assay [5] it was 103%; in assay [6] it was 122% and 93.2%. Further, the growth in [7] is 96.4%; in [8], 110% and 104%; in assay [9], 102% and 113%; in [10], 103% and 112%; in assay [11], 92.8% and 87.2%; in assay [12], 99.1% and 110%. The growth was 101% and 117% in [13]; 100% and 115% in [14]; 101% and 97.3% in assay [15]; 99.6% and 89% in [16]; 105% and 100% in [17].
`Cc1nn(-c2nc(-c3cc4ccccc4oc3=O)cs2)c(C)c1N=Nc1ccccc1`: the growth was 90.4% in assay [1]; 101% in assay [2]; 106% in [3]; 106% in assay [4]; 102% in [5]; 110% in assay [6]. Further, the growth in assay [7] is 105%; in assay [8], 101%; in assay [9], 108%; in assay [10], 104%; in [11], 95.3%; in [12], 99.7%. In addition, the growth in [13] was 101%; in assay [14], 103%; in assay [15] it was 89.3%; in [16], 105%; in assay [17], 111%.
For the molecule `Cc1ccc2c(c1)C(C)Cc1c(ncnc1-n1cnc3cc(C)ccc31)N2C` (stereo not given), the growth in [1] is 1.44% (active); in assay [2], -0.691% (active); in assay [3], 0.0907% (active); in assay [4] it was 79%; in assay [5], 61.7%; in assay [6], 5.86% (active). The growth is 21.9% in assay [7]; 20.2% in [8]; 31.6% in [9]; 5.12% (active) in [10]; 55.9% in assay [11]; -0.751% (active) in assay [12]. The growth in [13] is 4.21% (active); in [14], 22.7%; in assay [15], 12.6%; in assay [16] it was 11.2%; in [17], 21.7%.
